Survival data for 91 compounds are collected here from PubChem BioAssay AID463173 (ICCB-Longwood Screening Facility, Harvard Medical School, 2010).

Each structure is given as a SMILES string. About 4,300 (8.3%) of roughly 52,000 compounds were called active. The full list was thinned out, with actives kept by preference. Values without a mark were called inactive. Cut-off read from the data, not from the text of the source: active = survival mostly below about 52% (no sharp cut-off); inactive = mostly above about 56%.

This assay has as its system DeltatarO mutant. The experiment in a line: S. aureus survival, RN4220 and DeltatarO strains – OD600, teichoic acid synthesis inhibitors, primary screen (AID 463173). The note with it: S. aureus RN4220 wild type/DeltatarO growth, OD600, 18 h, active compounds read low, screened at 18.75 µg/mL (by protocol).
Take `Cc1ccc(-c2cc(C(=O)Oc3ccc(C#N)cc3)no2)cc1C`: the survival was 50%. Take `Cc1ccc(NC(=O)CCN2C(=O)c3ccccc3Sc3ncccc32)cc1`: the survival was 66%.

On to `CCC(=O)N(Cc1cc(=O)[nH]c2ccccc12)C1CCCCC1`, for which the survival is 69%. Then `COc1ccc(C)cc1NC(=O)c1nnn(Cc2cccc(Br)c2)c1N`, with 87%; and `CCc1ccc(NC(=O)CSc2nnc(C(C)C)n2CC)cc1`, with 96%; and `Cc1ccc(S(=O)(=O)Nc2nc3c(s2)C(=O)CC(C)(C)C3)cc1`, with 91%. As to `Cc1ccc(CNC(=O)Cn2cc(C(=O)c3ccc(F)cc3)c(=O)c3ccc(C)nc32)cc1`, the survival was 52% (active).

For `CCc1ccccc1N(CC)C(=O)c1c(C)oc2ncnc(N3CCOCC3)c12`, the survival was 96%. With `CC1=C(C(=O)NCc2cccc(Br)c2)C2(CCCCC2)OC1=O` the figure was 83%; with `Cc1ccc(C)c(N2CCN(C(=O)C3CCCN(Cc4nc(-c5cccc(Cl)c5)oc4C)C3)CC2)c1` (stereo unspecified), 78%; with `Cc1cccc(Cn2nnc3c(=O)[nH]c(C4CCN(C(=O)c5ccc(F)cc5)CC4)nc32)c1`, 28% (active). With `CC(CNC(=O)C1CCN(Cc2cc3ccccc3n2Cc2ccccc2)CC1)c1ccccc1` (stereo unspecified), the survival is 47% (active). Take `Cc1ccccc1NC(=O)c1c(NC(=O)Cc2ccccc2)sc2c1CCC2`: the survival is 29% (active).

Turning to `CC(Sc1oc(-c2cccs2)nc1S(=O)(=O)c1ccccc1)c1ccccc1` (stereo unspecified), the survival was 44% (active). As to `CCOc1ccc(N(CC(=O)OC)S(=O)(=O)c2ccc3c(c2)n(C)c(=O)c(=O)n3C)cc1`, the survival is 46% (active).

In the case of `CCOC(=O)c1cnc2c(Cl)cc(Cl)cc2c1Nc1ccccc1OC`, the survival is 57%.

Take `COc1ccc2[nH]c(=O)c(CN(C3CCCC3)S(=O)(=O)c3cccc4nsnc34)cc2c1`: the survival was 96%. Regarding `CCn1c(C(=O)NCc2cc(Br)ccc2OC)cc2oc3ccccc3c21`, the survival is 67%.

Take `CCCCOC(=O)c1ccc(NC(=O)c2cc(-c3ccccc3)on2)cc1`: the survival is 91%. Then `CC1=C(C(=O)OCC2CCCO2)C(c2ccccc2)NC(=O)N1` (stereo unspecified), with 102%; and `COc1ccc(-c2onc(C)c2C)cc1S(=O)(=O)NCc1ccc(C)o1`, with 89%. With `CCCOc1ccccc1C1Oc2nc(SC)nnc2-c2ccccc2N1C(C)=O` (stereo unspecified) the figure was 82%; with `CCOc1ccc(-c2cc3c(=O)n(Cc4nc(-c5cccc(OC)c5OC)oc4C)ccn3n2)cc1Cl`, 187%; with `Cc1cccc(NC(=O)c2ccc(-n3cnc4cccnc43)cc2)c1C`, 82%. For the compound `Cn1c(=O)c2c(nc(SCC(=O)Nc3ccc(F)cc3)n2Cc2ccc(Cl)cc2)n(C)c1=O`, the survival is 31% (active).

Take `Cc1cc(C)cc(OCC(=O)Nc2ccc(-c3nc4ccccc4s3)cc2)c1`: the survival is 68%. Take `CCOC(=O)c1c(C)[nH]c(C)c1S(=O)(=O)NCC(=O)Nc1ccc(CC)cc1`: the survival is 96%.

`COc1ccc(-c2cc(C(F)(F)F)n3nc(C(=O)Nc4cc(Cl)cc(Cl)c4)cc3n2)cc1`: the survival was 86%. For the compound `COc1cc(OC)c(NS(=O)(=O)c2c(C(=O)N3CCCCCC3)c(C)n(C)c2C)cc1Cl`, the survival was 68%.

`CCOc1ccccc1NC(=O)COc1ccc(S(=O)(=O)NC2CCCCC2)cc1`: the survival was 48% (active).

For the compound `CCn1c(=O)c2cc(C(=O)NCCCOC)sc2c2ccccc21`, the survival was 103%. With `CCS(=O)(=O)c1ncc(Cl)c(C(=O)N2CCN(c3cccc(Cl)c3)CC2)n1` the figure was 8% (active); with `CCc1ccccc1NC(=O)C1CCN(c2nn3c(=O)cc(C)nc3s2)CC1`, 81%. As to `Cc1nc2ccn(Cc3ccco3)c(=O)c2cc1C(=O)NCc1ccccc1F`, the survival is 86%. Then `CCOC(=O)c1ccc(N2C(=O)c3n[nH]c(-c4cccs4)c3C2c2cccc(OC)c2)cc1` (stereo unspecified), with 97%; and `CCC(Oc1ccccc1)C(=O)Nc1nnc(S(=O)(=O)N2CCCC2)s1` (stereo unspecified), with 103%. Then `Cc1ccc(-n2ncc3c(NC4CCCCC4)ncnc32)cc1`, with 88%; and `COc1ccccc1C(=O)Nc1c(C(=O)N2CCN(c3ccccc3F)CC2)oc2ccccc12`, with 92%. In the case of `CC1CCN(C(=O)COc2ccc(C(C)C)cc2)CC1`, the survival is 86%.

Regarding `COc1cccc(C(=O)Nc2cccc(OCc3cc(=O)n4c5c(sc4n3)CCCC5)c2)c1`, the survival was 51% (active). With `CC(=O)NNc1ncnc2c1cnn2-c1ccccc1` the figure was 46% (active). Take `COc1ccccc1N1CCN(CCCNC(=O)c2cnn(-c3cccc(Cl)c3)c2C2CCN(C(=O)OC(C)(C)C)CC2)CC1`: the survival is 87%. Turning to `O=C(Nc1cc(C(F)(F)F)ccc1Cl)c1cc(-c2ccc3c(c2)OCCO3)on1`, the survival was 116%. With `CCOC(=O)c1ccc(NC(=O)C2Cc3ccccc3CN2S(=O)(=O)c2ccc(Cl)cc2)cc1` (stereo unspecified) the figure was 53%; with `CCc1ccc(S(=O)(=O)c2nnn3c2nc(N2CCOCC2)c2sccc23)cc1`, 83%.

For the compound `O=C(c1ccc2c(c1)N(Cc1ccccc1F)C(=O)c1ccccc1S2=O)N1CCC(Cc2ccccc2)CC1` (stereo unspecified), the survival was 77%. Take `CCOc1ccc(-c2nonc2NC(=O)c2oc3cc(C)ccc3c2C)cc1OCC`: the survival is 87%. With `CCC(Sc1nccn1C)C(=O)Nc1cc(C)on1` (stereo unspecified) the figure was 90%. Consider `O=S(=O)(Nc1nc2ccccc2nc1Nc1ccccc1Br)c1ccccc1`, for which the survival is 112%. Then `Cc1ccc(-c2nc3ccc(Cl)cn3c2Nc2ccc3c(c2)OCCO3)s1`, with 107%. With `CCOc1ccc(C=Nc2ccc3c(c2)ncn3C)cc1` the figure was 96%.

As for `COc1ccc(CNC(=O)C(C)n2ccc3cc(S(=O)(=O)N4CCCC4)ccc32)cc1OC` (stereo unspecified), the survival was 85%. `COc1ccc(-c2[nH]c3ccccc3c2SCCNC(=O)c2ccc(S(=O)(=O)N(C)C)cc2)cc1`: the survival is 67%. Regarding `COc1ccc(Nc2nc(N)c3cc(OC)c(OC)cc3n2)cc1`, the survival was 87%. With `CCS(=O)(=O)c1ncc(Cl)c(C(=O)N(Cc2ccccc2)Cc2ccco2)n1` the figure was 52%; with `Cc1cc(C)c(NC(=O)CCn2c(=O)c3cccn3c3ccccc32)c(C)c1`, 49%.

Consider `COC(=O)Cn1c(O)c(N=NC(=O)C2COc3ccccc3O2)c2ccccc21` (stereo unspecified), for which the survival is 69%. As for `CCC(C)NC(=O)CSc1nc2cc3c(cc2c(=O)n1CCCCCC(=O)NCc1ccc(OC)cc1)OCO3` (stereo unspecified), the survival was 76%. With `O=C(Nc1ccc(OC(F)(F)F)cc1)C1CCN(S(=O)(=O)c2cccs2)CC1` the figure was 21% (active); with `Cn1cc(S(=O)(=O)c2cccc(Cl)c2)c(=O)c2cc(F)c(N3CCN(c4ccccc4)CC3)cc21`, 6% (active); with `COc1cc(NC(=O)CCc2c(C)nn(-c3ccc(N4CCCCC4)nn3)c2C)cc(OC)c1OC`, 95%. With `CCc1ccc(-c2cc(C)no2)cc1S(=O)(=O)N1CCN(c2cccc(Cl)c2)CC1` the figure was 89%; with `O=C(Nc1ccc(OC(F)(F)F)cc1)C1CCCN(S(=O)(=O)c2cccc3nonc23)C1` (stereo unspecified), 96%. With `CCOC(=O)c1cc2c(=O)n3ccccc3nc2n(Cc2ccco2)c1=NC(=O)c1ccc(C)c(C)c1` the figure was 34% (active); with `CCc1ccccc1-n1nnc(-c2nsc(NC(=O)c3ccc(C)c(C)c3)n2)c1C`, 130%; with `Cc1ccc(S(=O)(=O)C(CNC(=O)c2ccc(F)c(F)c2)c2ccco2)cc1` (stereo unspecified), -5% (active). Turning to `CCN(Cc1ccccc1)c1ncnc2c1cnn2-c1ccc(F)cc1`, the survival is 79%. Then `COc1ccc(NC(=O)CN(c2ccccc2OC)S(C)(=O)=O)c(OC)c1`, with 75%; and `COc1ccccc1N1CCN(S(=O)(=O)c2ccc(-c3cnc(C4CC4)o3)cc2)CC1`, with 113%; and `CC1=C(C(=O)Nc2cccc(C(F)(F)F)c2)C2(CCCCCC2)OC1=O`, with 32% (active). With `COc1ccc(Cl)cc1NC(=O)N1CCC(CN2CCCCCC2)CC1` the figure was 79%. Then `O=C(NC1CCCC1)C(c1ccccc1)N(Cc1ccc2c(c1)OCO2)C(=O)c1ccco1` (stereo unspecified), with 73%; and `Cc1ccc2c(Sc3ccc(Cl)cc3)c(C(=O)N3CCC(C)CC3)[nH]c2c1`, with 69%.

With `Clc1ccc(-c2nnn3c2nc(NCc2ccc4c(c2)OCO4)c2ccccc23)cc1`, the survival was 59%. With `Cc1nnc(NC(=O)CSc2nccn2Cc2ccc(Cl)cc2)s1` the figure was 112%; with `Cc1cccc(/C=N/NC(=O)c2ccccn2)c1O`, 5% (active). With `O=C1CC(c2ccccc2)Sc2ccccc2N1Cc1ccc(F)cc1` (stereo unspecified) the figure was -2% (active). Then `Cc1c(Cl)cccc1NC(=O)Cn1nc(C(F)(F)F)c2c1CCC2`, with 73%; and `Cc1cccc(C)c1Nc1c(-c2ccc(O)cc2)nc2sccn12`, with 28% (active); and `O=C(O)C1C2C=CC(C2)C1C(=O)NCCO` (stereo unspecified), with 82%.

For `Cc1ccc(C2=NN(CC(=O)NCCN(CC(C)C)CC(C)C)C(=O)CC2)cc1`, the survival is 131%. Take `Cc1noc(/C=C/c2cccs2)c1S(=O)(=O)N1CCC(C(=O)Nc2ccc(F)c(Cl)c2)CC1`: the survival was 52%. On to `COc1ccc(OCC(=O)Nc2cc(-c3nc4ccccc4o3)ccc2Cl)cc1`, for which the survival is 70%. As for `O=c1oc2ccccc2cc1-c1cn2cc(Cc3ccc(Cl)cc3)sc2n1`, the survival is 84%. With `Cc1ccc(-n2c(C)cc(/C=C3\SC(=O)NC3=O)c2C)cc1`, the survival is 95%.

As to `CCOc1ccc(NC(=O)c2cc3sc(Cl)cc3n2CC)cc1`, the survival was 84%.

`CCn1c(=O)cc(SCC(=O)Nc2ccc(C)c(F)c2)c2ccccc21`: the survival is 89%. Regarding `COC(=O)C1CCN(C(c2ccccc2)c2sc3nc(-c4ccco4)nn3c2O)CC1` (stereo unspecified), the survival was 57%. Consider `CCCS(=O)(=O)N1CCCC(C(=O)NCCCOC)C1` (stereo unspecified), for which the survival was 77%. `Cc1ccc(S(=O)(=O)N2CC=C(c3ccc(F)cc3)CC2)cc1`: the survival was 87%. Consider `Cc1cccc(NC(=O)COC(=O)CCCC2=NS(=O)(=O)c3ccccc3N2)c1`, for which the survival was -2% (active).
